Screen size: about 48,000 compounds; about 13,000 (27%) showed an effect of 50% or more. This is one part of the list.
tested on: Wolbachia pipientis; test: Anti-Wolbachia Cell-Based Screen; assay type: functional; design: scale not given: in the data most compounds retested in dose-response had high values; settings: 5 µM

Row | Structure (SMILES) | Percent Effect [%]
1 | O=C(CCOc1ccccc1)N1CCC(Nc2cccnn2)CC1 | -3.199
2 | Cc1nc(N2CCC3(CCOC3)C2)c2cc[nH]c2n1 (centres undefined) | 96.01
3 | CC(=O)Nc1nc(C(=O)NCCOc2ccccc2F)cs1 | -9.068
4 | Cc1nc(O)cc(C2CCN(C(=O)c3ccsc3)CC2)n1 | -4.98
5 | COc1ccc(C2(C(=O)N3CC(c4cccnc4)C3)CC2(C)C)cc1 (centres undefined) | -12.52
6 | Cc1ccc(-c2nc(CNC3CCc4ncnn4C3)co2)c(C)c1 (centres undefined) | -0.6319
7 | CC(C)(C)c1n[nH]cc1CNCC1CCN(CC(F)(F)F)C1.Cl (centres undefined) | -2.373
8 | CC(=O)NCCCSC1CCCN(c2ccccc2Cl)C1=O (centres undefined) | 1.649
9 | CC(=O)Nc1ccc(CN2CCCC(c3cc4ncccc4[nH]3)C2)cc1 (centres undefined) | 130.8
10 | CC(Cn1cccn1)NC(=O)CCc1ccc(S(N)(=O)=O)cc1 (centres undefined) | 6.181
11 | CSc1cccc(CN(C)C(=O)Nc2nc(C)n(C)n2)c1 | 2.052
12 | CCN(C)c1ncnc2c1CCN(C(=O)c1ccsc1)CC2.O=C(O)C(F)(F)F | -2.544
13 | Cc1ccc(S(=O)(=O)NCC(C)(C)N)c(F)c1.Cl | 102.6
14 | CCC(=O)NC1CCCN(Cn2nc(C(C)(C)C)ccc2=O)C1 (centres undefined) | -0.4021
15 | CC(C)C(Sc1nnnn1C1CC1)C(=O)NCc1cccnc1 (centres undefined) | 0.8079
16 | O=C(C1CCC2(CCN(Cc3cccnc3)CC2)CO1)N1CCCC1.O=C(O)C(F)(F)F.O=C(O)C(F)(F)F (centres undefined) | 90.21
17 | Cc1cccc(CN2C[C@@H]3[C@@H](C(=O)NCC(C)C)CCS(=O)(=O)[C@@H]3C2)c1.O=C(O)C(F)(F)F | 114
18 | CCc1csc(C2CCCN(C(=O)c3ncccn3)C2)n1 (centres undefined) | 104
19 | CCCc1[nH]n(C)c(=N)c1-c1ccc2c(c1)OCO2 | -1.578
20 | Cc1ccc(CN(CCCN(C)C)Cc2cnc(N(C)C)nc2)o1.O=C(O)CC(O)(CC(=O)O)C(=O)O | 115.6
21 | CC(C)c1cnc(CN2CCCS2(=O)=O)o1 | 3.272
22 | Cc1cc(C(F)(F)F)nc(N2CCN(Cc3nccn3C)CC2)n1 | -22.48

Row | Structure (SMILES) | Percent Effect [%]
23 | COc1ccc2c(c1)ncn2C[C@]1(O)CCCN2CCCC[C@@H]21 | 108.1
24 | CC1CCN(CC(O)Cn2cnc3ccc(Cl)cc3c2=O)CC1 (centres undefined) | -0.72
25 | O=C(Nc1ccc(F)cc1)C1CNCCN1C(=O)CCO (centres undefined) | -8.613
26 | CC(C)c1noc(CCC(=O)NCC(c2ccco2)N2CCCC2)n1 (centres undefined) | -11.99
27 | Cc1nn(C)cc1C(=O)N1CCCN(C2Cc3ccccc3C2)CC1 | -1.892
28 | Cc1cc(C)n(CC(=O)N2CCCCC2CCN2CCCC2=O)c(=O)n1 (centres undefined) | 117.3
29 | CNC(=O)c1cnc(/C=C/c2cc(OC)c3c(c2)OCCO3)s1 | 15.86
30 | Cn1nnn(-c2ccc(NS(=O)(=O)c3ccc(F)c(Cl)c3)cc2)c1=O | -5.508
31 | O=C(O)C(F)(F)F.O=C(c1ccsc1)N1CCO[C@@H]2CN(Cc3cccs3)C[C@@H]2C1 | 14.76
32 | Cc1[nH]c2c(F)cccc2c1CC(=O)NCc1csc(N(C)C)n1 | -5.819
33 | Cc1nc2c(c(N3CCC(CCn4cccn4)CC3)n1)CCNCC2 | 1.957
34 | Cc1cccc(CN2CCC(NS(C)(=O)=O)CC2)n1 | -9.608
35 | Cc1csc(CNC(=O)N(C)Cc2cnn(C)c2)n1 | 7.256
36 | CC(=O)N1CCN(c2cc(CCNC(=O)C(C)C)nc(C3CC3)n2)CC1 | 74.84
37 | COc1ccc(C)c(NC(=O)NCc2cccc(N(C)C)n2)c1 | -15.2
38 | CN(C)CCN1C(=O)CCC12CCCN(C(=O)c1ccncc1F)C2.O=C(O)C(F)(F)F (centres undefined) | 122.1
39 | COCc1nc(C(=O)NS(=O)(=O)c2ccc(C)s2)cs1 | -3.012
40 | O=C(CSC1=NS(=O)(=O)c2cc(F)ccc2N1)c1ccc(Cl)cc1 | 4.147
41 | CCn1cnnc1CCNCc1c[nH]nc1-c1ccc(F)cc1 | -1.595
42 | COc1cccc([C@H]2CN(C(C)=O)[C@@H]3CCN(Cc4ccsc4)C[C@H]23)c1.Cl | 57.96
43 | O=C(O)C(F)(F)F.O=C(O)C(F)(F)F.O=C(c1c[nH]cn1)N1CCC(F)(F)C2(CCN(c3ccccn3)C2)C1 (centres undefined) | 6.098
44 | O=C(N1CCOCC1)[C@@]12CCO[C@@H]1CCN(Cc1ccccc1F)C2.O=C(O)C(F)(F)F | 14.16

Row | Structure (SMILES) | Percent Effect [%]
45 | Cc1noc(C)c1CN1C[C@@H](N(C)Cc2ccco2)[C@H]2OCCC[C@H]21.O=C(O)C(F)(F)F.O=C(O)C(F)(F)F | 12.06
46 | Fc1ccc2[nH]c(C3CCCN3Cc3c[nH]cn3)nc2c1 (centres undefined) | -35.05
47 | c1ccc(CCN2CCCC2c2ccnc(Nc3ncccn3)n2)cc1 (centres undefined) | 212.6
48 | O=C(O)C(F)(F)F.O=C(c1ccc(O)cc1)N1C[C@@H]2OCCN(c3ncccn3)[C@@H]2C1 | 101.3
49 | COc1ccc(-c2nc(CNC3CCc4nc(C)nn4C3)no2)cc1 (centres undefined) | 131.6
50 | Cc1cc(NC(=O)Cc2ccccc2O)c[nH]c1=O | 7.885
51 | Cc1cc(C(N)=O)ccc1NC(=O)c1nc(N2CCCC2)ncc1Cl | -12.29
52 | O=C1CCCCCN1CCC(=O)N1CCCC(c2ccn[nH]2)C1 (centres undefined) | 2.164
53 | COCCOc1ccc(-c2noc([C@@H]3CCCN3C3CCC3)n2)cn1 | -15.03
54 | Cc1n[nH]c(C)c1C1CCCN1C(=O)NCC(=O)NC(C)(C)C (centres undefined) | -8.161
55 | COc1cc(Oc2ccc(C(F)(F)F)cn2)ccc1CN1CCCC1 | 2.757
56 | CCN(CC(=O)NC)C(=O)c1csc(Cc2ccccc2)n1 | -20.14
57 | CCC(NC(=O)c1ccc(COC)o1)c1nc(C(F)(F)F)cs1 (centres undefined) | -11.95
58 | Cc1cc(N(C)C)nc(N(C)Cc2csc(C)n2)n1 | -1.887
59 | COC(=O)N1CCC(NC2CCSCC2)C1 (centres undefined) | -0.02013
60 | CCn1nnc2c1C(COCCN(C)C)CN(c1nncs1)C2 (centres undefined) | -7.006
61 | CS(=O)(=O)CCNC(=O)Nc1sc2ccccc2c1Cl | -6.956
62 | COc1ccc(C2CCCN2C(=O)Nc2ccc(OC)nc2)cc1 (centres undefined) | 2.775
63 | CN1CCN(c2ncnc3c2CCN(Cc2nccn2C)CC3)CC1 | -1.995
64 | O=C(NCN1CCc2ccccc2C1)c1cnccn1 | -0.1611

Reference: ChEMBL document CHEMBL3988442, “University of Dundee, Small-Polar-MMV Screening Library” (2021)
